From PubChem BioAssay (Tox21)
Active and inactive are the calls of the source. Where a call stands in place of a potency, no number is given. Calls come from the whole dose curve. Starred links: 1 amine or outer side, 2 acyl side, 3 side chain; linkers in the order of their positions; H or OH if unused. Positions of bridges follow the written chain, without caps; N, C: chain ends. Non-standard residues stand in square brackets, D forms with d. Residues, ends and D or L forms follow the SMILES beside them. Chains are numbered I, II in the order given. Actinocin(9to1) = Cc1c2oc3c(C)ccc(C(=O)[*:1])c3nc-2c(C(=O)[*:2])c(N)c1=O; NMeV = CN[C@H](C(=O)O)C(C)C; Sar = CNCC(=O)O

These molecules were tested against Acetylcholinesterase (Homo sapiens) (UniProt P22303) (assay: Acetylcholinesterase (AChE) small molecule antagonists: enzyme-based qHTS assay with human liver microsomes (AID 1347399; note: nearly all actives have a fitted effect of over 60% in size)). Details: Potency: qHTS inhibition; outcome: qHTS inhibition; series mostly up to 115 µM.
Chain of Acetylcholinesterase (Homo sapiens) (P22303 whole entry, looked up): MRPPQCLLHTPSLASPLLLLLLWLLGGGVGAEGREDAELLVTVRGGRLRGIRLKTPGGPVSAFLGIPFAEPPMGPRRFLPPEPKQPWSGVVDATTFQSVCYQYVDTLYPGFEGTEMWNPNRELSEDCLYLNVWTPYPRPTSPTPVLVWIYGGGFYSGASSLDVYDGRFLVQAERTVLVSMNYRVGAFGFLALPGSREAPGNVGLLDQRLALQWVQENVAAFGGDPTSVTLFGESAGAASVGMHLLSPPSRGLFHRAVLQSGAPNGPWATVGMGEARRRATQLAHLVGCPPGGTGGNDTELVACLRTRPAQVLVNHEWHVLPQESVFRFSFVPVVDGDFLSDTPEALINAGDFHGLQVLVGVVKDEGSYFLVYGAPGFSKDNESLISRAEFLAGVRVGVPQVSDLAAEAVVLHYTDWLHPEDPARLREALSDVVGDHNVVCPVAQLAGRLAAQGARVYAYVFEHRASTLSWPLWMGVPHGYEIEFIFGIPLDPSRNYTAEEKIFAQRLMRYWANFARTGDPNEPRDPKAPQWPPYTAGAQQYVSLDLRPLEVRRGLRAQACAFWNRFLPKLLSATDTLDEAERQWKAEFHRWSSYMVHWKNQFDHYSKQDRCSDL
Procedure, shortened: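 Recombinant human AChE (50 mU/mL in the enzyme mix) and human liver microsomes (0.25 mg/mL final) were preincubated with compound and NADPH (0.25 mg/mL final) for 30 min at 37 C. Acetylthiocholine/DTNB was then added; thiocholine was read colorimetrically after 10 min at room temperature.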
`CC(C)CC(=O)O` was tested, and the Potency was “inactive”.
In the case of `CC(C)(c1cc(Br)c(OCC(Br)CBr)c(Br)c1)c1cc(Br)c(OCC(Br)CBr)c(Br)c1` (stereo not given), the Potency is reported as “inactive”.
For `O=C(O)Cn1c(=O)n(Cc2ccc(Br)cc2F)c(=O)c2ccc(Cl)cc21`, the Potency was “inactive”.
In the case of `O=C(O)CNCC(=O)O`, the activity change, negative = inhibition is reported as -0.995% [at 10.5 µM] (inactive).
`O=C1O[C@H]([C@@H](O)CO)C(O)=C1O` was tested, and the Potency was “inactive”.
In the case of `CC1(C)OC[C@@H](COC(=O)CCc2ccc(OC[C@@H](O)CNCCNC(=O)N3CCOCC3)cc2)O1`, the Potency is reported as “inactive”.
`Nc1ccc(N)c2c1C(=O)c1ccccc1C2=O` was tested, and the Potency was “inactive”.
For `CCCCC(CC)CN1C(=O)C2C3C=CC(C3)C2C1=O` (stereo not given), the Potency was “inactive”.
`Nc1c(CC(=O)O)cccc1C(=O)c1ccc(Br)cc1` was tested, and the Potency was “inactive”.
`NC(=O)c1ccccc1O` was tested, and the Potency was “inactive”.
With `C=CCOC(=O)CCC1CCCCC1` the Potency was “inactive”.
`Cc1c2oc3c(C)ccc(C(=O)N[C@@H]4C(=O)N[C@H](C(C)C)C(=O)N5CCC[C@H]5C(=O)N(C)CC(=O)N(C)[C@@H](C(C)C)C(=O)O[C@@H]4C)c3nc-2c(C(=O)N[C@@H]2C(=O)N[C@H](C(C)C)C(=O)N3CCC[C@H]3C(=O)N(C)CC(=O)N(C)[C@@H](C(C)C)C(=O)O[C@@H]2C)c(N)c1=O` (I: T[dV]P[Sar][NMeV] / II: T[dV]P[Sar][NMeV]; ester I:1-I:C, II:1-II:C; linker I:N-II:N via Actinocin(9to1)) was tested, and the Potency was “inactive”.
With `C#C[C@]1(O)CC[C@H]2[C@@H]3CCc4cc(O)ccc4[C@H]3CC[C@@]21C` the Potency was “inactive”.
In the case of `O=C(Oc1ccccc1C(=O)O)c1ccccc1O`, the Potency is reported as “inactive”.
`CCCNC(C)C(=O)Nc1c(C)csc1C(=O)OC` (stereo not given) was tested, and the Potency was “inactive”.
For `Cc1ccc(S(=O)(=O)O)c(C)c1`, the Potency was “inactive”.
In the case of `CCCCCOC(=O)COc1cc(N2C(=O)C3=C(CCCC3)C2=O)c(F)cc1Cl`, the Potency is reported as “inactive”.
With `Fc1ccc([C@@H]2CCNC[C@H]2COc2ccc3c(c2)OCO3)cc1` the Potency was “inactive”.
With `c1ccc(CNCCNCc2ccccc2)cc1` the Potency was “inactive”.
For `C[Si](C)(C)O[Si](C)(C)O[Si](C)(C)C`, the Potency was “inactive”.
In the case of `CC1=C(C=O)C(C)(C)CCC1`, the Potency is reported as “inactive”.
For `CCOCCn1c(N2CCCN(C)CC2)nc2ccccc21`, the Potency was “inactive”.
`C[N+]1(CC2COC(c3ccccc3)(c3ccccc3)O2)CCCCC1` (stereo not given) was tested, and the activity change, negative = inhibition was 4.03% [at 23.6 µM] (inactive).
`Oc1ccc(-c2ccccc2)c(Cl)c1` was tested, and the Potency was “inactive”.
With `OC[C@H]1O[C@H](O[C@]2(CCl)O[C@H](CCl)[C@@H](O)[C@@H]2O)[C@H](O)[C@@H](O)[C@H]1Cl` the Potency was “inactive”.
For `CCOCCn1c(C2CCN(CCc3ccc(C(C)(C)C(=O)O)cc3)CC2)nc2ccccc21`, the Potency was “inactive”.
With `C[C@@H](O[C@H]1OCCN(Cc2n[nH]c(=O)[nH]2)[C@H]1c1ccc(F)cc1)c1cc(C(F)(F)F)cc(C(F)(F)F)c1` the Potency was “inactive”.
For `C=C[Si](OC)(OC)OC`, the Potency was “inactive”.
In the case of `Oc1ccc(Cc2ccccc2O)cc1`, the Potency is reported as “inactive”.
For `C=C[Si]1(C)O[Si](C)(C=C)O[Si](C)(C=C)O[Si](C)(C=C)O1` (stereo not given), the Potency was “inactive”.
With `Cc1ccc(S(=O)(=O)N=C=O)cc1` the Potency was “inactive”.
For `CCCCCCOC(=O)c1ccc(O)cc1`, the Potency was “inactive”.
In the case of `CN1CCN(c2c(F)cc3c(=O)c(C(=O)O)cn4c3c2SCC4)CC1`, the Potency is reported as “inactive”.
With `CC/C(=C\C(=N/O)C(N)=O)C(C)[N+](=O)[O-]` (stereo not given) the Potency was “inactive”.
`C[C@H]1C[C@@H]2[C@H]([C@@H](O)C[C@@]3(C)[C@H]2CC[C@]3(O)C(=O)CO)[C@@]2(C)C=CC(=O)C=C12` was tested, and the Potency was “inactive”.
`COc1cc(O)c(C(=O)c2ccccc2)cc1S(=O)(=O)O` was tested, and the Potency was “inactive”.
`CC(C=O)c1ccccc1` (stereo not given) was tested, and the Potency was “inactive”.
In the case of `CCCCCCOc1ccc(O)cc1`, the Potency is reported as “inactive”.
For `CCCCCCCC(C)=O`, the Potency was “inactive”.
For `CCCC(=O)CC`, the Potency was “inactive”.
